HT1080NT lethal = kills 2HG-producing HT-1080-NT fibrosarcoma cells | HT-1080-NT fibrosarcoma viability, CellTiter-Glo ATP luminescence, 48 h | Potency, µM (doses to about 46.1 µM), for inactives: top-dose activity, negative = less viability, most hits filed as cytotoxic | hit rate 1.6% among 360,000;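 also: NT is the 2HG producing partner of a matched IDH1 knockdown line; 0% = DMSO-treated cells and -100% = media-only wells without cells; nearly all actives have a fitted effect of over 55% in size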
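Compounds were tested in concentration-response format on HT-1080-NT cells for 48 hours at 37 degrees C. Cell viability came from CellTiter-Glo luminescence; curves were classified by r2, response magnitude and activity.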
HT1080 IDH1KD tx = kills HT-1080 cells with IDH1 knockdown. HT-1080 IDH1 knockdown viability, ATP luminescence, 48 h. Potency, µM (doses to about 46.1 µM), for inactives: at the highest dose activity, negative = toxicity, actives largely listed as cytotoxic. hit rate 2% among 360,000. AID 686971;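 also: 0% = DMSO wells and -100% = cell-free medium wells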
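In this qHTS, HT-1080 cells depleted of IDH1 are exposed for 48 h at 37 °C to compound titrations. Toxicity is scored from CellTiter-Glo luminescence, with DMSO as full viability and medium alone as none.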
TDP1 cell noCPT = qHTS for Inhibitors of human tyrosyl-DNA phosphodiesterase 1 (TDP1): qHTS in cells in absence of CPT; hit rate 15% among 420,000; Potency, µM (doses to about 46.2 µM), without a hit: at the highest dose activity change, negative = growth inhibition, hits mostly inhibitors; DT40 Tdp1-/- hTDP1 cells, no CPT, ATP luminescence, 48 h; also: nearly all actives have a fitted effect of over 55% in size
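Compound effects on proliferation are scored in DT40 Tdp1-/-;hTDP1 cells in the absence of CPT. ATP levels (CellTiter-Glo luminescence) are recorded after a ≥48 hr, 37 °C incubation.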
TDP1 cell CPT = DT40-hTDP1 cell growth loss with CPT; chicken DT40 Tdp1-/-;hTDP1 cells + 20 nM CPT, ATP luminescence, 48 h; Potency, µM (titrated, usually from 46.2 µM), inactives show at the top dose activity change, negative = growth inhibition, usual class: inhibitors; hit rate 12% among 420,000; also: nearly all actives have a fitted effect of over 55% in size
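Chicken DT40 Tdp1-/- cells complemented with human TDP1, 400 cells/well, exposed to compounds plus 20 nM camptothecin for at least 48 h at 37 C; viability read as ATP content by CellTiter-Glo luminescence.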
KB-V1 cytotox = KB-V1 MDR subline cytotoxicity; KB-V1 MDR cells viability, CellTiter-Glo, 72 h; Potency, µM (highest dose often 46.1 µM), most hits filed as cytotoxic; hit rate 3.4% among 400,000; AID 1347076; also: nearly all actives have a fitted effect of over 60% in size
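In this primary screen, KB-V1 cells overexpressing P-gp are incubated with library compounds (lowest to highest concentration) for 72 h at 37 degrees C before a luminescent ATP viability read.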
KB-3-1 cytotox = KB-3-1 parental cell cytotoxicity | KB-3-1 viability, CellTiter-Glo ATP luminescence, 72 h | Potency, µM (titrated, usually from 46.1 µM), hits mostly cytotoxic | hit rate 1.4% among 400,000; also: nearly all actives have a fitted effect of over 60% in size
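Using CellTiter-Glo luminescence, growth of non-resistant KB-3-1 adenocarcinoma cells is assessed 72 h after pin-tool compound addition at 37 °C. Normalized responses across the concentration series yield fitted curves.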
* marks the source's active call; other numbers are inactive results; i = inactive; ? = inconclusive; . = no result shown; [ ] = remark or other dose. Rows were chosen to be rich in hits. Some 19% of all compounds tested hit in one or more screens of this group. Calls follow the shape of the dose curve; as a rule, active = well fitted curve in the direction sought with a large enough effect; inconclusive = small, poorly fitted or top-dose-only effect, or another doubt; inactive = no such curve, though single readings can be large; an effect the other way counts as inactive or inconclusive. Unless noted, % is scaled to controls: 0 for no effect and ±100 for the full control effect; potency is read from the fitted curve at half-maximal effect.

SMILES	HT1080NT lethal	HT1080 IDH1KD tx	TDP1 cell noCPT	TDP1 cell CPT	KB-V1 cytotox	KB-3-1 cytotox
COc1ccccc1Nc1nc(C)c(C(=O)Nc2ccccc2)s1	-21%	-19%	?	15µM*	i	i
OCCC1CN(CC(c2ccccc2)c2ccccc2)CCN1C1CCCC1 (stereo not drawn)	-19%	-13%	18µM*	?	i	i
COc1ccc(Cn2c(=O)c3oc4ccccc4c3n(Cc3cccc(C)c3)c2=O)cc1	.	.	-11%	-13%	.	.
CCc1ccc(C(=O)C[N+]2(C)CCOCC2)cc1	.	.	-8%	-7%	i	i
CCc1nc2ccc(C(=O)N3CCN(c4ccccc4)CC3)cn2c1N(C)CCC(C)C	?	6.5µM*	21µM*	?	23µM*	?
CC(C)(C)c1ccc(OCc2ccc(C(=O)NCc3cccnc3)o2)cc1	0%	0%	8.2µM*	21µM*	i	i
Cc1ccc2nc(-c3ccc(NC(=O)CSc4nc(N)cc(=O)[nH]4)cc3)sc2c1	9.2µM*	12µM*	5%	-4%	i	?
COCCSc1ccccc1C(=O)Nc1ccccc1C#N	-1%	2%	?	-14%	i	i
CCN(CC)CCN(C)C(=O)c1[nH]c(C(F)(F)F)nc1-c1ccccc1	23%	2%	1%	8%	i	i
Cc1nn(-c2ccccc2)c(Cl)c1C(=O)NNC(=O)c1ccncc1	18%	0%	-2%	-4%	i	i
CCOc1ccc(NC(=O)c2cnccn2)cc1	-3%	-14%	?	-9%	i	?
O=C(c1cc(F)ccc1F)C1CCCN(C(=O)CCc2cnccn2)C1 (stereo not drawn)	5%	2%	-21%	-7%	i	?
CC1=NN(C(=O)c2csc(C)c2)C(O)(C(F)(F)F)C1 (stereo not drawn)	3%	2%	0.13µM*	0.13µM*	i	i
O=C(CCN1C(=O)/C(=C/c2ccccc2Cl)SC1=S)N1CCCC1	?	?	6.5µM*	9.2µM*	?	?
CCOc1ccccc1CN1CCC(n2nccc2NC(=O)CCc2ccccc2)CC1	6%	29%	?	?	?	i
C=Cc1ccc(Cn2c(=O)cc(C)c3c(C)nn(-c4ccccc4)c32)cc1	.	.	1%	-24%	i	i
Cc1ccc(S(=O)(=O)N(CC(=O)Nc2ccc(Cl)c([N+](=O)[O-])c2)C2CCCCC2)cc1	-1%	-23%	?	?	4.6µM*	?
COc1ccc(C2C=C(c3ccccc3)Nc3nc(NS(=O)(=O)c4ccc(Cl)cc4)nn32)cc1 (stereo not drawn)	.	.	16µM*	?	i	i
O=C(OCCN=C1NS(=O)(=O)c2ccccc21)c1ccco1	-25%	7%	-20%	2%	i	i
CCCCN(C)CCNC(=O)c1ccc(Cn2c(=S)[nH]c3ccc(Br)cc3c2=O)cc1	21µM*	15µM*	?	26µM*	i	i
CC(=O)Nc1ccc(C(=O)Nc2ccc(-c3nc4ccccc4[nH]3)cc2)cc1	.	.	.	.	?	i
CCOC(=O)C1=CN(Cc2cccc(F)c2)S(=O)(=O)NC1CCc1ccccc1 (stereo not drawn)	?	?	26µM*	?	i	i
Cc1c(C(=O)N(C)Cc2cscn2)sc2ncnc(NC[C@H]3CCc4ccccc4O3)c12	.	.	?	-19%[9.04 µM]	.	.
CC(OC(=O)/C=C/c1ccco1)C(=O)NC1CCCCC1 (stereo not drawn)	6%	7%	?	-19%	?	i
CCc1ccc(NC(=O)Cn2ccn(-c3ccc(OC)cc3)c(=O)c2=O)cc1	.	.	-3%	-15%	.	.
SMILES	HT1080NT lethal	HT1080 IDH1KD tx	TDP1 cell noCPT	TDP1 cell CPT	KB-V1 cytotox	KB-3-1 cytotox
CCC(=Nc1ccccc1OC)C1=C(O)CC(c2ccccc2)CC1=O (stereo not drawn)	16%	14%	5.8µM*	6.5µM*	i	?
Cc1ccc(C(=O)Nc2nc3n(n2)C(c2ccccc2)C=C(c2ccccc2)N3)cc1 (stereo not drawn)	.	.	?	?	i	i
COc1ccc(/C=N/NS(=O)(=O)c2ccccc2)cc1OC	-10%	-12%	23µM*	21µM*	i	i
CCOC(=O)c1ccc(NC(=O)c2nc[nH]c2C(=O)N[C@@H](C)CO)cc1	1%	0%	21µM*	-1%	i	i
CC1(C(=O)NC2CCN(Cc3ccccc3)CC2)CCN1CCc1ccccc1 (stereo not drawn)	-7%	-11%	?	29µM*	i	i
CCN(c1ccccc1)S(=O)(=O)c1ccc(Cl)c(NC(=O)CN(C)Cc2cccc(F)c2)c1	-1%	-15%	18µM*	16µM*	16µM*	?
Cc1ccc(NC(=O)CN(C)C(=O)COc2ccc(Br)cc2)cc1	-18%	-28%	-16%	-18%	i	i
CCn1c(=O)sc2cc(NS(=O)(=O)c3ccc(F)c(C)c3)ccc21	.	.	10µM*	10µM*	.	.
CCCOc1ccc(C2c3c(-c4ccccc4O)n[nH]c3C(=O)N2Cc2ccncc2)cc1OCC (stereo not drawn)	.	.	-24%	23µM*	i	i
O=C(Nc1nnc(-c2ccncc2)s1)Nc1ccc(Cl)cc1Cl	.	.	.	.	i	i
CC(=O)NCCNC(=O)Cn1nnc(-c2ccccc2)c1COc1ccc2ccccc2c1	6%	10%	?	?	i	i
